From the supplement of paper PMC6411743
± gives the standard deviation of the averaged measurements. Targets with the largest changes are over-represented here; the source holds about 5,400 in all.

Each target was assayed with Nc1nc2c(ncn2[C@@H]2O[C@H](COP(=O)(O)OP(=O)(O)OP(=O)(O)O)[C@@H](O)[C@H]2O)c(=O)[nH]1 [guanosine triphosphate] (assay: NP40-soluble protein abundance relative to vehicle (solubility fold change) (ratio); higher = more soluble protein in presence of GTP). Conditions: concentration: 2mM.
Procedure, shortened: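 Jurkat crude lysate prepared with a Dounce homogeniser was treated at eight concentrations spanning 0.1 to 10 mM, 10 min at room temperature then 3 min at 37 °C. Solubilisation with 0.8% NP40 and benzonase and ultracentrifugation preceded TMT labelling of the supernatant for LC-MS/MS. Fold change against the detergent-processed vehicle was determined per replicate from vsn-normalised intensities, across three independent experiments.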

Sequence of UniProt Q9NYL9 (Q9NYL9 whole entry): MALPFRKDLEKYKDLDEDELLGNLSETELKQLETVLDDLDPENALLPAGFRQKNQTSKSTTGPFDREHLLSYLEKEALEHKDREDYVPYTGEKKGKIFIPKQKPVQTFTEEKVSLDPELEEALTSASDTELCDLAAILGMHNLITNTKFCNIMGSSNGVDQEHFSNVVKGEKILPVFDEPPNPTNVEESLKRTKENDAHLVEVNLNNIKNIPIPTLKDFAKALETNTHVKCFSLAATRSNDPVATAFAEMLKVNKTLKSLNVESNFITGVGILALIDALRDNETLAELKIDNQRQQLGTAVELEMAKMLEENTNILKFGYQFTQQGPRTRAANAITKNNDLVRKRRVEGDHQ
Sequence of UniProt Q9UKA9 (Q9UKA9 whole entry): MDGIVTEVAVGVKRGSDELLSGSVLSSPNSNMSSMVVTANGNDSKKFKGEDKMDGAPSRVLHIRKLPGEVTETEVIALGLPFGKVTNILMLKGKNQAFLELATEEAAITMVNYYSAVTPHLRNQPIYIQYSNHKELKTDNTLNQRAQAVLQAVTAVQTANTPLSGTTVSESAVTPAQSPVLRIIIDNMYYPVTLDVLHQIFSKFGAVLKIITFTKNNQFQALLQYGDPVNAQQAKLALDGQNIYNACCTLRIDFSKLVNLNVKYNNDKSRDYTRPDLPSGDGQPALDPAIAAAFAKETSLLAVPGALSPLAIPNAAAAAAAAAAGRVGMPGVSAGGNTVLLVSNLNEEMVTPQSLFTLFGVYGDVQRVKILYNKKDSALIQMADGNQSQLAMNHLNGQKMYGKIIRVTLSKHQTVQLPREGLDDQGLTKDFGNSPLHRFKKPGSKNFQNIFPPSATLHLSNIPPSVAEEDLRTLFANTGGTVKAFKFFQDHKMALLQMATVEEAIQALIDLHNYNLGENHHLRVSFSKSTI
Sequence of UniProt Q9H6E4 (Q9H6E4 whole entry): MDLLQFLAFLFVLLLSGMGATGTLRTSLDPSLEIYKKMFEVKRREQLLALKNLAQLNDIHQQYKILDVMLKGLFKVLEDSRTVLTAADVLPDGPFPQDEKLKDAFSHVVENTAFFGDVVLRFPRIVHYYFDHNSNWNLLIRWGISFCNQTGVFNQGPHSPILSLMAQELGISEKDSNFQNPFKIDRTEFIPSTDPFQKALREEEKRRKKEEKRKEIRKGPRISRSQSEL
Sequence of UniProt Q9NS23 (Q9NS23 whole entry): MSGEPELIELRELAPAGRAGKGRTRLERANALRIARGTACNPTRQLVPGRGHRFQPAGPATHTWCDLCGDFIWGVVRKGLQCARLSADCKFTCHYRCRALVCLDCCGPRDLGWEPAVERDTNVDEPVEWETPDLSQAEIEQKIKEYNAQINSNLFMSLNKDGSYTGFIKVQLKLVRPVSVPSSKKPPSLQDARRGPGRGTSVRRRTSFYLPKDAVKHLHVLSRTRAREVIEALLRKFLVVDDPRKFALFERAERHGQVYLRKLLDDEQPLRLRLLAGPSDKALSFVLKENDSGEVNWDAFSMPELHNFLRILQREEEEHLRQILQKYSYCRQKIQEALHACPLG
Sequence of UniProt Q9BW71 (Q9BW71 whole entry): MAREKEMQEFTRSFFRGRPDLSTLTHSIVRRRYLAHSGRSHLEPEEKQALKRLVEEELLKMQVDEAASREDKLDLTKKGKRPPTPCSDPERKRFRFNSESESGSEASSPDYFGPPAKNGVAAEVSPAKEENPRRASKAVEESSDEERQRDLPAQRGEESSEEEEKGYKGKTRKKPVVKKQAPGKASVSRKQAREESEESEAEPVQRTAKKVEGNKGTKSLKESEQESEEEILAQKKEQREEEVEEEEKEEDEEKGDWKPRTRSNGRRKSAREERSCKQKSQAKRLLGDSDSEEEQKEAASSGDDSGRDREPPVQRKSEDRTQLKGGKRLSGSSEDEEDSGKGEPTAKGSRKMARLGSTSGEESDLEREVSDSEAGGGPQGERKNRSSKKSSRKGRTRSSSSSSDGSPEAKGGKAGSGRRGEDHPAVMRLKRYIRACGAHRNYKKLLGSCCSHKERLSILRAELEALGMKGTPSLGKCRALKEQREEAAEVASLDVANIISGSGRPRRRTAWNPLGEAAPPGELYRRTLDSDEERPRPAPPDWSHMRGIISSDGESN
Sequence of UniProt Q9NY12 (Q9NY12 whole entry): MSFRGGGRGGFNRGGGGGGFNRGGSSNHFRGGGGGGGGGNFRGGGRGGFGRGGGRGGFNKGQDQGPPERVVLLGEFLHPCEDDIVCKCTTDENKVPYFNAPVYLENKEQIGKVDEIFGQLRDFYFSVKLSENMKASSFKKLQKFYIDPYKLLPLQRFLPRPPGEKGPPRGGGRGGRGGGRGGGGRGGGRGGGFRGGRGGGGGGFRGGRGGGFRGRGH
Sequence of UniProt Q9NVK5 (Q9NVK5 whole entry): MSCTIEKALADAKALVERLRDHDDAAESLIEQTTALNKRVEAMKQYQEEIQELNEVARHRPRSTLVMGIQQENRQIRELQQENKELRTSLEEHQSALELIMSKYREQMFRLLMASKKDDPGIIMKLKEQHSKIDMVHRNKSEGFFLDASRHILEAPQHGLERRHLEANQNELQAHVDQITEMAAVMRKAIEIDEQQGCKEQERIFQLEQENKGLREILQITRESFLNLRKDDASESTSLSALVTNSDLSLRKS
Sequence of UniProt Q9BX67 (Q9BX67 whole entry): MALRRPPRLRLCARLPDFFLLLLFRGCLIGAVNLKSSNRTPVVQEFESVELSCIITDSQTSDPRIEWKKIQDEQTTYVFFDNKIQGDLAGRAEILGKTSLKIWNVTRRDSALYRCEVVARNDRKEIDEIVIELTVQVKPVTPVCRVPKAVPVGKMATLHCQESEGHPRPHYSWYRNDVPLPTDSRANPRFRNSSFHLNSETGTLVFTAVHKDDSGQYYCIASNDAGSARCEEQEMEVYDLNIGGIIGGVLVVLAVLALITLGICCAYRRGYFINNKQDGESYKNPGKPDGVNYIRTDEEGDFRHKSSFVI
Sequence of UniProt Q9NX24 (Q9NX24 whole entry): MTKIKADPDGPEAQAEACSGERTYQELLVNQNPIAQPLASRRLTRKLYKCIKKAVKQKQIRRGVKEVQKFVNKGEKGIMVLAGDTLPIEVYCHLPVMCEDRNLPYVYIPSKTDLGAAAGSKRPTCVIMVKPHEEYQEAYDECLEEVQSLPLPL
Sequence of UniProt Q969H8 (Q969H8 whole entry): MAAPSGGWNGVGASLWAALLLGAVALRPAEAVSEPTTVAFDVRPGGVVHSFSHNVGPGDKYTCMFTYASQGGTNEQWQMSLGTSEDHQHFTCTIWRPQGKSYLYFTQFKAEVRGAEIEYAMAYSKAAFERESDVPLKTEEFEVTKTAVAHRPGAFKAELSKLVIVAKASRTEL
Sequence of UniProt Q9UNE7 (Q9UNE7 whole entry): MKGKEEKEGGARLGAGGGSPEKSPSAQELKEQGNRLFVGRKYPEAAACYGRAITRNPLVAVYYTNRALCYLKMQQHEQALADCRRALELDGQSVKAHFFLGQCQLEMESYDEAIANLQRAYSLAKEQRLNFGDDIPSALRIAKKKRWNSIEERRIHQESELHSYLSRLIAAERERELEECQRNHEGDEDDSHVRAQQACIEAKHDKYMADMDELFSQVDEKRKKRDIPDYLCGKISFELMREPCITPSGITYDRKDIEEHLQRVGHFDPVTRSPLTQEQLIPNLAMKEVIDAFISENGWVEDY
Sequence of UniProt Q03519 (Q03519 whole entry, one chain of several): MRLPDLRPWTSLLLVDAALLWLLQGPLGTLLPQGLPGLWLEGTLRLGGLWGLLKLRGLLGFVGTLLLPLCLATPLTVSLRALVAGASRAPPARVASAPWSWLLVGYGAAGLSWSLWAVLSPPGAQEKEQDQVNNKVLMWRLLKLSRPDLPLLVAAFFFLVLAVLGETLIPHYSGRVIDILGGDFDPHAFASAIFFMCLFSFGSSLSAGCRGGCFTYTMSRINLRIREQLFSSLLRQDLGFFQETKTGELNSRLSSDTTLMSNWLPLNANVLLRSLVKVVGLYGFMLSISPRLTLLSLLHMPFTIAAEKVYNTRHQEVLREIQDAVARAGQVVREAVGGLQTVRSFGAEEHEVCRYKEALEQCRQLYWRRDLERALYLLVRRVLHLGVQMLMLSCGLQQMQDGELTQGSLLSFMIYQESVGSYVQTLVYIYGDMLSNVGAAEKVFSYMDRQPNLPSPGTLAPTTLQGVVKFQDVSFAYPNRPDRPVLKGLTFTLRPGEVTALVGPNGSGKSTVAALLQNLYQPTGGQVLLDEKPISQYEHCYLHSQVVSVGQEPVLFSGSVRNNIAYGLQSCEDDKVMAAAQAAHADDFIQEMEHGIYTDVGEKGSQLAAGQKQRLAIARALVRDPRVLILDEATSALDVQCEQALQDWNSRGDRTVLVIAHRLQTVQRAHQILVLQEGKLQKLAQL
Sequence of UniProt Q9NPF5 (Q9NPF5 whole entry): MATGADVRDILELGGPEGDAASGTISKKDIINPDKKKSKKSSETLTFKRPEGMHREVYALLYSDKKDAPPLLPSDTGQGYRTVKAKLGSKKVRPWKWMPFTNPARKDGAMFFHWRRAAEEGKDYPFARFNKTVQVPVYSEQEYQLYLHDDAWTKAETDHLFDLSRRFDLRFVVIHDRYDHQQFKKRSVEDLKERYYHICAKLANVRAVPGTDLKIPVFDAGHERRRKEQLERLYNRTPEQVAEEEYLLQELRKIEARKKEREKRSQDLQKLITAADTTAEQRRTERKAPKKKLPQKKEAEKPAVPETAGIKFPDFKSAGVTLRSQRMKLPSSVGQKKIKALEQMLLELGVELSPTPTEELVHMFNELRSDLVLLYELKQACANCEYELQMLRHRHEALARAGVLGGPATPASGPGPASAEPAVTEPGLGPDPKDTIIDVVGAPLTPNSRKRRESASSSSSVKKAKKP
Sequence of UniProt Q9UII2 (Q9UII2 whole entry): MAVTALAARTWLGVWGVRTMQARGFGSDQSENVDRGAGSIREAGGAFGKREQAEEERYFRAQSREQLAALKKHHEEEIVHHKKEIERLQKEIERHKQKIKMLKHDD

Target	NP40-soluble protein abundance
UTP18 (UniProt Q9Y5J1)	1.24 ± 0.091
DDX18 (UniProt Q9NVP1)	1.2 ± 0.071
STUB1 (UniProt Q9UNE7)	1.03 ± 0.027
NCAPG (UniProt Q9BPX3)	1.03 ± 0.044
UniProt Q96EM0	0.892 ± 0.11
XRN2 (UniProt Q9H0D6)	0.977 ± 0.027
HIRIP3 (UniProt Q9BW71)	0.983 ± 0.15
X5CMH5 (UniProt Q03519)	1.01 ± 0.085
PGAM5 (UniProt Q96HS1)	1.4 ± 0.26
FN3KRP (UniProt Q9HA64)	0.913 ± 0.061
UniProt Q9UJX5|Q9UJX5-3|Q9UJX5-2	1.27 ± 0.23
UniProt Q9Y2A7|Q9Y2A7-2	0.982 ± 0.015
UniProt Q96MT7-2	0.863 ± 0.12
UniProt Q969P0|Q969P0-3	0.956 ± 0.058
UniProt Q9UII2	0.936 ± 0.1
NHP2 (UniProt Q9NX24)	1.09 ± 0.067
DMAP1 (UniProt Q9NPF5)	1.17 ± 0.099
UniProt Q96T23|Q96T23-2	1.45 ± 0.1
WDR3 (UniProt Q9UNX4)	1.42 ± 0.13

Target	NP40-soluble protein abundance
UniProt Q9NVI7-2	1.56 ± 0.18
UniProt Q9NW08|Q9NW08-2	1.15 ± 0.18
UniProt Q9NVK5|Q9NVK5-2	1.11 ± 0.086
UniProt Q9BTY7	1.05 ± 0.033
UniProt Q9UKV8	1.11 ± 0.053
UniProt Q9NY12|Q9NY12-2	1.34 ± 0.15
UniProt Q9UKA9|Q9UKA9-4	0.989 ± 0.045
TMOD3 (UniProt Q9NYL9)	1.01 ± 0.029
UniProt Q96L91|Q96L91-2|Q96L91-3|Q96L91-5	1.18 ± 0.061
RAB21 (UniProt Q9UL25)	0.862 ± 0.011
OCIAD1 (UniProt Q9NX40)	0.982 ± 0.058
UniProt Q93052|A0A087WZF1|C9JXK9	0.906 ± 0.071
UniProt Q99707|Q99707-2	1.01 ± 0.033
CCDC134 (UniProt Q9H6E4)	0.911 ± 0.087
UniProt Q9BX67	0.913 ± 0.066
UniProt Q969H8	0.85 ± 0.019
UniProt Q9UMX0|Q9UMX0-2	1.02 ± 0.032
UniProt Q9Y4P8|Q9Y4P8-4|Q9Y4P8-6	0.961 ± 0.1
UniProt Q9NS23|Q9NS23-2|Q9NS23-3|Q9NS23-4|Q9NS23-5	1.04 ± 0.058

Same assay, conditions: concentration: 4mM

Target	NP40-soluble protein abundance
UTP18 (UniProt Q9Y5J1)	1.37 ± 0.11
DDX18 (UniProt Q9NVP1)	1.42 ± 0.057
STUB1 (UniProt Q9UNE7)	1.01 ± 0.078
NCAPG (UniProt Q9BPX3)	0.978 ± 0.042
UniProt Q96EM0	1.02 ± 0.026
XRN2 (UniProt Q9H0D6)	0.985 ± 0.018
HIRIP3 (UniProt Q9BW71)	1.04 ± 0.14
X5CMH5 (UniProt Q03519)	0.976 ± 0.063
PGAM5 (UniProt Q96HS1)	1.67 ± 0.38
FN3KRP (UniProt Q9HA64)	0.905 ± 0.042
UniProt Q9UJX5|Q9UJX5-3|Q9UJX5-2	1.25 ± 0.27
UniProt Q9Y2A7|Q9Y2A7-2	0.991 ± 0.034
UniProt Q96MT7-2	0.869 ± 0.04
UniProt Q969P0|Q969P0-3	0.932 ± 0.069
UniProt Q9UII2	0.875 ± 0.1
NHP2 (UniProt Q9NX24)	1.2 ± 0.096
DMAP1 (UniProt Q9NPF5)	1.22 ± 0.12
UniProt Q96T23|Q96T23-2	1.72 ± 0.22
WDR3 (UniProt Q9UNX4)	1.81 ± 0.16

Target	NP40-soluble protein abundance
UniProt Q9NVI7-2	1.79 ± 0.32
UniProt Q9NW08|Q9NW08-2	1.19 ± 0.16
UniProt Q9NVK5|Q9NVK5-2	1.13 ± 0.1
UniProt Q9BTY7	1.03 ± 0.082
UniProt Q9UKV8	1.1 ± 0.026
UniProt Q9NY12|Q9NY12-2	1.51 ± 0.24
UniProt Q9UKA9|Q9UKA9-4	0.947 ± 0.051
TMOD3 (UniProt Q9NYL9)	1.02 ± 0.019
UniProt Q96L91|Q96L91-2|Q96L91-3|Q96L91-5	1.24 ± 0.13
RAB21 (UniProt Q9UL25)	0.837 ± 0.029
OCIAD1 (UniProt Q9NX40)	0.971 ± 0.072
UniProt Q93052|A0A087WZF1|C9JXK9	0.884 ± 0.063
UniProt Q99707|Q99707-2	0.973 ± 0.022
CCDC134 (UniProt Q9H6E4)	0.905 ± 0.077
UniProt Q9BX67	0.905 ± 0.046
UniProt Q969H8	0.834 ± 0.05
UniProt Q9UMX0|Q9UMX0-2	1.012 ± 0.0015
UniProt Q9Y4P8|Q9Y4P8-4|Q9Y4P8-6	0.959 ± 0.1
UniProt Q9NS23|Q9NS23-2|Q9NS23-3|Q9NS23-4|Q9NS23-5	1.05 ± 0.09

Same assay, conditions: concentration: 6mM

Target	NP40-soluble protein abundance
UTP18 (UniProt Q9Y5J1)	1.3 ± 0.044
DDX18 (UniProt Q9NVP1)	1.55 ± 0.061
STUB1 (UniProt Q9UNE7)	1.01 ± 0.012
NCAPG (UniProt Q9BPX3)	1.01 ± 0.047
UniProt Q96EM0	0.929 ± 0.095
XRN2 (UniProt Q9H0D6)	0.986 ± 0.027
HIRIP3 (UniProt Q9BW71)	1.07 ± 0.14
X5CMH5 (UniProt Q03519)	0.951 ± 0.051
PGAM5 (UniProt Q96HS1)	1.79 ± 0.45
FN3KRP (UniProt Q9HA64)	0.884 ± 0.031
UniProt Q9UJX5|Q9UJX5-3|Q9UJX5-2	1.23 ± 0.32
UniProt Q9Y2A7|Q9Y2A7-2	0.9641 ± 0.0054
UniProt Q96MT7-2	0.915 ± 0.14
UniProt Q969P0|Q969P0-3	0.932 ± 0.049
UniProt Q9UII2	0.908 ± 0.14
NHP2 (UniProt Q9NX24)	1.39 ± 0.16
DMAP1 (UniProt Q9NPF5)	1.24 ± 0.15
UniProt Q96T23|Q96T23-2	2.07 ± 0.29
WDR3 (UniProt Q9UNX4)	1.98 ± 0.2

Target	NP40-soluble protein abundance
UniProt Q9NVI7-2	1.9 ± 0.29
UniProt Q9NW08|Q9NW08-2	1.16 ± 0.19
UniProt Q9NVK5|Q9NVK5-2	1.19 ± 0.092
UniProt Q9BTY7	0.998 ± 0.049
UniProt Q9UKV8	1.07 ± 0.078
UniProt Q9NY12|Q9NY12-2	1.72 ± 0.19
UniProt Q9UKA9|Q9UKA9-4	0.955 ± 0.036
TMOD3 (UniProt Q9NYL9)	1.02 ± 0.026
UniProt Q96L91|Q96L91-2|Q96L91-3|Q96L91-5	1.26 ± 0.14
RAB21 (UniProt Q9UL25)	0.84 ± 0.039
OCIAD1 (UniProt Q9NX40)	0.956 ± 0.053
UniProt Q93052|A0A087WZF1|C9JXK9	0.896 ± 0.081
UniProt Q99707|Q99707-2	0.965 ± 0.0072
CCDC134 (UniProt Q9H6E4)	0.881 ± 0.084
UniProt Q9BX67	0.88 ± 0.086
UniProt Q969H8	0.853 ± 0.057
UniProt Q9UMX0|Q9UMX0-2	0.994 ± 0.039
UniProt Q9Y4P8|Q9Y4P8-4|Q9Y4P8-6	0.959 ± 0.053
UniProt Q9NS23|Q9NS23-2|Q9NS23-3|Q9NS23-4|Q9NS23-5	1.01 ± 0.022
